Hit rate of the full screen: of about 5,500 compounds, about 2,000 (36%) were called active. Inconclusive results (about 18%) are left out. Rule as the data show it: active = normalized growth mostly below about 0.91 (no sharp cut-off); inconclusive = no clear call, values can overlap the other calls; inactive = mostly above about 0.92. This is one part of the list.
Assay: chemical genetic growth profiling, strain panel (AID 1159580);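 also: tested at 20 µM; growth read once vehicle control cultures reached saturation at 30 °C; 1 = growth at the plate median or of vehicle wells; lower values mean less growth of the strain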
Conditions: S. cerevisiae deletion strains, growth OD

Measured: normalized growth

CC1(C)CCC[C@@]2(C)C1[C@@H](O)C[C@]1(C)C2CC[C@@H]2[C@@]3(C)CC[C@H](C(C)(C)O)[C@@H]3CC[C@@]21C (some centres not stated)
inactive: locus YAL013W, strain DEP1, stronger effect = lower value 0.998 | locus YBR021W, strain FUR4, stronger effect = lower value 1.07 | locus YBR229C, strain ROT2, stronger effect = lower value 1 | locus YCL029C, strain bik1, stronger effect = lower value 0.971 | locus YDL035C, strain GPR1, stronger effect = lower value 1.01 | locus YDL074C, strain BRE1, stronger effect = lower value 1.02 | locus YDL101C, strain DUN1, stronger effect = lower value 1 | locus YDL185W, strain tfp1, stronger effect = lower value 0.943 | locus YDL192W, strain arf1, stronger effect = lower value 0.993 | locus YDR101C, strain arx1, stronger effect = lower value 1.01 | locus YDR150W, strain NUM1, stronger effect = lower value 0.992 | locus YDR162C, strain NBP2, stronger effect = lower value 1.04 | locus YDR318W, strain mcm21, stronger effect = lower value 1 | locus YDR388W, stronger effect = lower value 0.986 | locus YDR502C, strain sam2, stronger effect = lower value 0.989 | locus YEL061C, strain CIN8, stronger effect = lower value 1 | locus YER110C, stronger effect = lower value 0.977 | locus YER155C, strain BEM2, stronger effect = lower value 1.01 | locus YER167W, strain BCK2, stronger effect = lower value 0.997 | locus YGL078C, strain dbp3, stronger effect = lower value 1 | locus YGL086W, strain mad1, stronger effect = lower value 1.05 | locus YGL248W, strain PDE1, stronger effect = lower value 1 | locus YGR135W, strain pre9, stronger effect = lower value 0.993 | locus YGR252W, strain gcn5, stronger effect = lower value 1.06 | locus YHR030C, strain SLT2, stronger effect = lower value 0.992 | locus YHR079C, strain IRE1 (second series), stronger effect = lower value 1.01 | locus YHR094C, strain hxt1, stronger effect = lower value 0.981 | locus YHR129C, strain ARP1, stronger effect = lower value 0.997 | locus YHR200W, strain rpn10, stronger effect = lower value 0.984 | locus YIL066C, strain RNR3, stronger effect = lower value 1.03 | locus YIL073C, strain SPO22, stronger effect = lower value 0.941 | locus YIL125W, strain kgd1, stronger effect = lower value 0.972 | locus YIR030C, strain dcg1, stronger effect = lower value 0.996 | locus YJL095W, strain BCK1, stronger effect = lower value 1.02 | locus YJL134W, strain LCB3, stronger effect = lower value 0.991 | locus YJL168C, strain set2, stronger effect = lower value 1.01 | locus YJL187C, strain SWE1 (second series), stronger effect = lower value 1 | locus YJR043C, strain POL32, stronger effect = lower value 1.03 | locus YKL009W, strain mrt4, stronger effect = lower value 1.05 | locus YKL068W, stronger effect = lower value 0.98 | locus YKL085W, strain MDH1 (second series), stronger effect = lower value 1.04 | locus YKL085W, strain MDH1, stronger effect = lower value 1.04 | locus YKL190W, strain CNB1, stronger effect = lower value 0.997 | locus YKR001C, strain vps1, stronger effect = lower value 1.03 | locus YLR039C, strain RIC1, stronger effect = lower value 1.05 | locus YLR058C, strain SHM2, stronger effect = lower value 0.996 | locus YLR102C, strain apc9, stronger effect = lower value 0.995 | locus YLR262C, strain YPT6, stronger effect = lower value 1.04 | locus YLR268W, strain sec22, stronger effect = lower value 0.986 | locus YLR330W, strain CHS5, stronger effect = lower value 0.983 | locus YLR342W, strain FKS1 (second series), stronger effect = lower value 1.01 | locus YLR371W, strain rom2, stronger effect = lower value 0.984 | locus YLR418C, strain cdc73, stronger effect = lower value 1.06 | locus YML016C, strain PPZ1, stronger effect = lower value 0.995 | locus YML032C, strain rad52, stronger effect = lower value 0.983 | locus YML124C, strain tub3, stronger effect = lower value 1.01 | locus YMR078C, strain ctf18, stronger effect = lower value 1.01 | locus YMR223W, strain ubp8, stronger effect = lower value 0.998 | locus YMR263W, strain SAP30, stronger effect = lower value 1 | locus YMR307W, strain GAS1, stronger effect = lower value 1.12 | locus YNL067W, strain RPL9B, stronger effect = lower value 1.02 | locus YNL153C, strain GIM3, stronger effect = lower value 1.02 | locus YNL233W, strain BNI4, stronger effect = lower value 1.03 | locus YNL250W, strain rad50, stronger effect = lower value 0.982 | locus YNL271C, strain bni1, stronger effect = lower value 0.997 | locus YNL298W, strain CLA4, stronger effect = lower value 0.975 | locus YNL307C, strain MCK1, stronger effect = lower value 0.996 | locus YNL322C, strain KRE1, stronger effect = lower value 1 | locus YNR052C, strain pop2, stronger effect = lower value 0.994 | locus YOL012C, strain htz1 1.13 | locus YOL147C, strain pex11, stronger effect = lower value 0.993 | locus YOR061W, strain CKA2, stronger effect = lower value 0.999 | locus YOR069W, strain VPS5, stronger effect = lower value 0.993 | locus YOR136W, strain idh2, stronger effect = lower value 0.988 | locus YOR144C, strain elg1, stronger effect = lower value 0.997 | locus YOR184W, strain ser1, stronger effect = lower value 1.01 | locus YOR316C, strain cot1, stronger effect = lower value 0.985 | locus YPR119W, strain clb2, stronger effect = lower value 1 | locus YPR141C, strain kar3, stronger effect = lower value 0.982 | locus YPR163C, strain tif3, stronger effect = lower value 0.99 | locus YPR167C, strain met16, stronger effect = lower value 0.989 | strain wtn01, stronger effect = lower value 0.986
